NPC1 prom act: qHTS Assay for NPC1 Promoter Activators; AID 485313, 2010; Potency, µM (titrated, usually from 9.22 µM), for the others: at the highest dose activation, hits mostly activators; Huh7 NPC1 promoter luciferase reporter, 24 h; 2.4% of 320,000 active; also: % of control where 0% means no effect; nearly all actives have a fitted effect of over 60% in size
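Quantitative HTS used a cell-based reporter: Huh7 cells stably bearing the NPC1 promoter upstream of luciferase were treated with compounds for 24 h, and promoter activation was read as luminescence.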
ELG1 genotox: qHTS screen for small molecules that induce genotoxicity in human embryonic kidney (HEK293T) cells expressing luciferase-tagged ELG1; HEK293T ELG1-luciferase reporter, luminescence, 16 h; Potency, µM (doses to about 46 µM), for inactives: at the top dose activity change, positive = activation, most hits filed as activators; 1.3% of 330,000 active; AID 504466, 2011; also: % of control where 0% means no effect; nearly all actives have a fitted effect of over 60% in size
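After overnight (16 hr) compound treatment at 37 °C, ELG1-luciferase HEK293T cells were lysed with ONE-Glo; luminescence quantified 30 min later at room temperature.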
SMN2 splice enh: qHTS Assay for Enhancers of SMN2 Splice Variant Expression; HEK293 SMN2-luciferase splicing reporter, luminescence, 30-36 h; Potency, µM (doses to about 46.1 µM), for the others: top-dose activity change, positive = activation, most hits filed as activators; 2.8% of 210,000 active; AID 1458, 2008; also: % of control where 0% means no effect; nearly all actives have a fitted effect of over 55% in size
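HEK293 cells carry an SMN2 […]–luciferase reporter in which exon 7 inclusion puts luciferase in frame. Cells were plated 10-12 h before compound addition, then incubated 30-36 h at 37C. ONE-Glo luminescence was read; sodium butyrate at 4.5 mM final served as control.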
KinaseGlo FLuc: Counterscreen for Luciferase (Kinase-Glo TM) Inhibition. Kinase-Glo luciferase, ATP luminescence, 8 min. 0.28% of 200,000 active. Potency, µM (top dose mostly 38.3 µM), inactives show at the top dose activity change, negative = inhibition, most hits filed as inhibitors. Luciferin 4-monooxygenase (Photuris pensylvanica), Q27757; also: % is scaled to controls: 0 for no effect and ±100 for the full control effect; nearly all actives have a fitted effect of over 60% in size
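Light output from Kinase-Glo luciferase with luciferin and 10 uM ATP in 50 mM imidazole pH 7.2, KCl, MgCl2, Tween 20, BSA; compound pin-delivered, 8-min ambient incubation, then luminescence read.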
Rab9 promoter act: qHTS Assay for Rab9 Promoter Activators; Huh7 Rab9 promoter-luciferase reporter, luminescence, 24 h; Potency, µM (top dose mostly 9.22 µM), inactives show top-dose activation, negative = inhibition, most hits filed as activators; 2.8% of 320,000 active; also: % of control where 0% means no effect; nearly all actives have a fitted effect of over 60% in size
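Quantitative HTS format; Huh7 Rab9-luciferase reporter cells (1500/well) receive compound 2 h post-plating, incubate 24 h at 37 °C, then get luciferase reagent for 10 min before luminescence reading.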
FLuc counter: qHTS profiling assay for firefly luciferase inhibitor/activator using purifed enzyme and Km concentrations of substrates (counterscreen for miR-21 project). AID 588342, 2011. 6.9% of 360,000 active. Luciferin 4-monooxygenase (Photinus pyralis), P08659. purified FLuc, Km substrates, luminescence inhibition. Potency, µM (top dose mostly 57.5 µM), inactives show top-dose activity change, negative = inhibition, hits mostly inhibitors;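 also: plate controls were vehicle for no effect and reference inhibitor for full effect; nearly all actives have a fitted effect of over 55% in size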
Target sequence (P08659 whole entry, looked up): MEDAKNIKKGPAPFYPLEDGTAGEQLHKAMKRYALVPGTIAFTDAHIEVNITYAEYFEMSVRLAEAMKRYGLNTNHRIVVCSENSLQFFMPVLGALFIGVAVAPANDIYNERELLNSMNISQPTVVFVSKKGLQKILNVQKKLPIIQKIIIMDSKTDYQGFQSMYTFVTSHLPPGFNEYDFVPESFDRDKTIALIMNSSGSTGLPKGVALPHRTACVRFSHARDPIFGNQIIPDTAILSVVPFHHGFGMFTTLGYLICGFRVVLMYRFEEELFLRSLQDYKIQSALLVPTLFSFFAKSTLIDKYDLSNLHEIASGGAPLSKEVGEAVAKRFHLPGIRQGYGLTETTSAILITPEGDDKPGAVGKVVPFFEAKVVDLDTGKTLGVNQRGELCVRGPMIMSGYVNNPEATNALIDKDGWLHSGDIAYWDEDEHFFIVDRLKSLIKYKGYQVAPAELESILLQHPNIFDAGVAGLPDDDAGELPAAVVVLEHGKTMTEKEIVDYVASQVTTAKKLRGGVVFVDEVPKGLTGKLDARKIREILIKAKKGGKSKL
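Purified P. pyralis luciferase (10nM final) with 10uM D-luciferin and 10uM ATP (Km levels) in 50mM Tris acetate pH 7.5, 10mM Mg acetate, 0.01% Tween-20, 0.05% BSA; qHTS 6-point titration, ~60 µM downward; luminescence read.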
Numbers without * were called inactive; ? = inconclusive; / = not tested or not shown; [ ] = remark or other dose. This is a sample that favours compounds with a hit; in the whole collection about 7.4% have one here. Calls follow the shape of the dose curve; as a rule, active = well fitted curve in the direction sought with a large enough effect; inconclusive = small, poorly fitted or top-dose-only effect, or another doubt; inactive = no such curve, though single readings can be large; an effect the other way counts as inactive or inconclusive. Potency is read from the fitted curve at half-maximal effect.

SMILES	NPC1 prom act	ELG1 genotox	SMN2 splice enh	KinaseGlo FLuc	Rab9 promoter act	FLuc counter
NC(=O)c1ccccc1N/C=C/C(=O)c1cccs1	1.8µM*	2.1µM*	7.1µM*	?	0.89µM*	2.7µM*
C/C(=N\NC(=O)c1cc(-c2cccs2)nc2ccccc12)c1ccccn1	-20%	0%	-81%	0%	-45%	24µM*
CCOC(=O)C1CCN(c2ncnc3c(C)csc23)CC1	25%	?	/	/	?	11µM*
Cc1cc(Cl)ccc1Oc1ncc(-c2ccc(Cl)cc2)cn1	-6%	-7%	-24%	0%	-5%	-16%
CC1(CCc2ccccc2)NC(=O)N(CC(=O)N2CC(=O)Nc3ccccc32)C1=O (centres undefined)	0%	-3%	/	/	4%	-1%
Cc1ccc2nc(-c3ccccn3)[nH]c2c1	?	?	/	/	0.35µM*	1.3µM*
COc1ccc2cc(C(N)=O)/c(=N\NC(=O)c3ccccc3)oc2c1	0.89µM*	?	/	/	0.71µM*	11µM*
CCOc1ccc2nc(N3CCCC(C(=O)NCCCOC)C3)sc2c1 (centres undefined)	/	/	14µM*	/	/	12µM*
Cc1ccc(N(CC(=O)NC2CCCCC2)C(=O)CNC(=O)c2ccco2)cc1F	-2%	4%	/	/	-2%	0%
Cc1ccc(-n2sc3ccccc3c2=O)cc1S(=O)(=O)N1CCCCC1	1%	-8%	-17%	0%	8%	19µM*
CC1=NN(c2ccc(S(=O)(=O)O)cc2)C(=O)/C1=C\c1ccc(Cl)cc1	/	/	-1%[9.22 µM]	-3%[7.66 µM]	/	/
CCn1c2ccccc2c2cc(NC(=O)COc3cc(C)ccc3C)ccc21	/	/	?	/	/	6%
CC(=O)c1ccc(-c2nc3ccccc3n2C)o1	?	21µM*	11µM*	?	?	21µM*
O=C1Nc2ccccc2N(O)N1c1cc(-c2cccc(Cl)c2)no1	3%	1%	/	14%	12%	21µM*
Cc1[nH]c(C)c(S(=O)(=O)NCc2ccco2)c1C(=O)N1CCCCC1	-1%	2%	/	/	-4%	2%
COc1cc(OC)cc(C(=O)Nc2ccc(S(=O)(=O)N3CCOCC3)cc2)c1	-2%	-2%	/	/	-7%	-2%
Cc1ccc(NC(=O)c2ccc(OC(F)(F)F)cc2)cc1S(=O)(=O)N(C)C	-13%	-3%	-76%	-4%	-27%	?
COc1ccc(-c2[nH]n(-c3ccc([N+](=O)[O-])cc3)c(=O)c2C=NCCN2CCNCC2)cc1	0.71µM*	?	/	?	0.45µM*	0.95µM*
CCc1cccc(NS(=O)(=O)c2csc(C(N)=O)c2)c1	-27%	-9%	/	/	-13%	0%
Cc1ccc(/C(N)=N/OC(=O)COc2ccccc2Cl)cc1	17%	23µM*	22%	-3%	-6%	19µM*
O=C(Nc1ccccc1O)c1c(O)c2c([nH]c1=O)CCCC2	?	?	18µM*	-3%	3.5µM*	7.6µM*
CCN1C(=O)[C@@H]2[C@@H](c3ccc(SC4CCCCC4)c(OC)c3)N3CCC[C@@]3(C(=O)OC)[C@@H]2C1=O	-2%	-4%	/	/	0%	-4%
CCCCC(=O)Nc1cccc(NC(=O)c2ccc(Br)o2)c1	2%	-2%	35µM*	-11%	?	5%[2.3 µM]
COc1ccc(NC(=O)c2cccc(Oc3ccccc3)c2)cn1	-12%	10%	/	/	10%	19µM*
Cc1ccc(NC(=O)CN2C(=O)C3C4C=CC(C4)C3C2=O)cc1 (centres undefined)	-3%	5%	14%	-4%	3%	4%
SMILES	NPC1 prom act	ELG1 genotox	SMN2 splice enh	KinaseGlo FLuc	Rab9 promoter act	FLuc counter
Cc1cccc(-n2c(=O)c3ccccc3n(Cc3ccccc3)c2=O)c1	/	/	2%	/	/	0%
Cc1csc(C(=O)NCC(=O)NNC(=O)c2cccc(Cl)c2)c1	2%	10%	/	/	7%	-1%
Cc1ccc(OCC(=O)Nc2ccc3c(c2)nc(CCNC(=O)c2ccco2)n3C)cc1	/	/	-25%	/	/	-15%
Brc1ccc2ncc(Br)cc2c1	-3%	3%	6%	-3%	-6%	2%
CC(OC(=O)CCN=C1NS(=O)(=O)c2ccccc21)C(=O)N(C)C1CCCCC1 (centres undefined)	0%	-3%	/	/	0%	-9%
CCCOc1cccc(C(=O)N(Cc2ccc(C)o2)C2CCS(=O)(=O)C2)c1 (centres undefined)	/	/	-2%	/	/	5%
CCOc1ccc(C(=O)CSCCC(=O)O)cc1	-4%	16%	1%	-1%	-3%	6µM*
Cn1nnnc1SCc1ccc(C(=O)Nc2nccs2)cc1	30%	?	11µM*	-2%	?	15µM*
O=c1c(-c2ccc(F)cc2)coc2cc(O)ccc12	3.2µM*	?	78%	?	3.5µM*	13µM*
CCOC(=O)C1(C)C=C(Nc2cccc(C(=O)O)c2)C(=O)N1c1ccccc1 (centres undefined)	/	/	13µM*	/	/	24µM*
CCCn1c(=O)n(C)c(=O)c2c(SCC(=O)Nc3cc(C)on3)nc(C(C)(C)C)nc21	-11%	-5%	/	/	-4%	0%
Cc1[nH]n(-c2ccccc2)c(=O)c1/C=N/O	0%	1%	-20%	-3%	15%	-16%
COc1ccc(CC(=O)Nc2ccc(-c3cn4ccccc4n3)cc2)cc1	?	?	?	-8%	3.2µM*	3.4µM*
CCOC(=O)/C=C/c1ccc2oc3ccccc3c(=O)c2c1	3.5µM*	?	/	/	4µM*	2.4µM*
Cn1cc(C(=O)c2ccccc2)cc1-c1nc2ccccc2n1C	0%	-17%	-10%	-3%	-6%	-10%
Cn1c(-c2nonc2N)nc2ccccc21	0%	-5%	/	/	-2%	3%
CC(C)n1c(=O)c2oc3ccccc3c2n(CC(=O)Nc2ccccc2Cl)c1=O	/	/	/	/	/	-1%
Cc1nc2ccc(NC(=O)Cc3c(F)cccc3Cl)cc2s1	2.8µM*	?	/	/	2.5µM*	4.8µM*
Cc1[nH]n(C)c(=O)c1[N+](=O)[O-]	-3%	1%	/	/	-4%	0%
